Columns and labels:
Experiment in all cases: PBM binding z-score (relative to random genomic background probes); higher = stronger binding; sequences stand for … in GC…GCGATTGACAGCGTAGAATGAAGG
[1] = test system: RARb homodimer (NR concentration 270 nM)
In short: (§1)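 Custom Agilent 4×180K protein-binding microarrays carried double-stranded probes. Their 34-nt variable regions held direct-repeat seeds, single-nucleotide variants, half-site ablations and random human genomic background sequences. Arrays were incubated 1 h with ligand-free nuclear receptor dimers in PBS pH 7.4, 2% milk, 0.02% Triton X-100, 1 mM DTT, 0.2 mg/mL BSA and 0.4 mg/ml salmon testes DNA. Antibodies against each partner (one per run) detected binding, and scanned fluorescence was regression-normalized. Binding z-scores use random background probes as reference.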

[2] = test system: RARg:RXRa (NR concentration 270 nM, RXRa partner concentration 90 nM)
In short: as §1

[3] = test system: RARg homodimer (NR concentration 270 nM)
In short: as §1

[4] = test system: RXRa DBDmut IVT, anti-RXR (DBD mutation: RXRa K156A/R161A, NR concentration 90 nM)
In short: as §1

[5] = test system: RXRa homodimer (NR concentration 180 nM)
In short: as §1

[6] = test system: THRa:RXRa (NR concentration 90 nM, RXRa partner concentration 90 nM)
In short: as §1

[7] = test system: THRa homodimer (NR concentration 90 nM)
In short: as §1

[8] = test system: VDR homodimer (NR concentration 270 nM)
In short: as §1

Row | Sequence | PBM binding z-score [1] | PBM binding z-score [2] | PBM binding z-score [3] | PBM binding z-score [4] | PBM binding z-score [5] | PBM binding z-score [6] | PBM binding z-score [7] | PBM binding z-score [8]
1 | CCTCGGAGGACAGAAGGTCAGAACTGTCCGCTTT | 3.17 | 2.9 | 2.58 | 0.39 | 1.43 | 1.85 | 0.203 | 0.761
2 | GATACAGGGTCAGCTAGAGGCCCGAGTATGGAAA | 2.47 | 4.74 | 3.86 | 1.21 | 4.25 | 2.49 | 0.0608 | 0.402
3 | ATCGACAGGTCGAGGTGAGTATAGAGAAAGGGAA | 0.915 | 1.68 | 1.89 | -0.333 | 1.22 | 1.59 | 0.108 | 0.0129
4 | TGACCAAGGTGAGCTGAGGTCGTTGATCCAACTC | 1.63 | 1.46 | 1.17 | -0.41 | 1.52 | 4.69 | 1.8 | 1.7
5 | CAAACTAGGTCACAGAGGCCAAAGTCCGTGCGTA | 3.73 | 4.88 | 5.37 | 2.45 | 3.63 | 3.66 | 1.54 | 2.62
6 | ATCTCTAGGTAAAGTTCACTGAAAGATCGATAGA | 3.34 | 3.14 | 3.42 | 2.2 | 2.82 | 1.95 | 0.46 | 3.79
7 | GCGAGCAGGCCATTTGGGTCACTCAATGACGGGC | 1.96 | 1.09 | 1.37 | 0.115 | 0.824 | 1.85 | 0.687 | 0.921
